Tgondii IFNg: T. gondii growth inhibition with IFN-gamma, primary screen, cell-based | Toxoplasma gondii growth in IFN-gamma-treated host cells; hits give low values | activity change, negative = inhibition, % (test concentration not listed) | hit rate 3.8% among 69,000 | AID 1259416, 2018; in the data active = activity change below about -70%, passing the limit was not always enough;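 also: host cells are HeLa cells infected with Toxoplasma gondii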
Numbers without * were called inactive; ! = not active in a repeat. The full list was thinned out, with hits kept by preference.

SMILES	Tgondii IFNg
Cc1nc(C(C)C)sc1C(=O)NCC1CCN(c2cnn(C)c(=O)c2)C1 (stereo not drawn)	3
Cc1ccc(-c2cc(O)c3c(c2)CN(C(=O)CCN2CCCO2)CCO3)s1	-75*
CN1CCN(S(=O)(=O)c2ccc(-c3cnc(N)c(C(=O)Nc4cccnc4)n3)cc2)CC1	-71*
Cc1nnc(CCNc2ccnc(C(=O)NC3CC3)c2)s1	-3
O=C(c1ccc(F)cc1F)N1CCC(c2nc3ccc(-c4cccnc4)cn3n2)CC1	-3
CN1C[C@@H]2CC[C@H](CC1=O)N2C(=O)c1ccc(-c2ccn[nH]2)cc1	3
CC(C)c1cc(C(=O)NCc2nc(-c3ccccc3)no2)n(C)n1	-100*
COc1ccc(C(=O)Nc2ccc(-c3nc(Cn4nc(C)cc4C)c(C)o3)cc2)cc1	-92*
CCc1nc(=O)c2ccccc2n1C1=CCN(C(=O)C2C3C=CC4(CN(C)C(=O)C24)O3)CC1 (stereo not drawn)	-4
Cc1oc(-c2ccc(NC(=O)c3ccc(F)c(Cl)c3)cc2)nc1Cn1cccn1	-69
COc1ccccc1-c1nc(Cn2nnc(-c3nc(-c4cccnc4)no3)c2C)c(C)o1	-3
COc1ccc(S(=O)(=O)Nc2ccc3c(c2)C(=O)N([C@@H](C)CO)C[C@@H](C)[C@H](CN(C)C(=O)Nc2c(C)noc2C)OCCCC[C@H](C)O3)cc1	-2
CC(C)c1nccn1-c1ccc(-c2ccn[nH]2)cc1	4
Cc1ccc(-c2coc(-c3ccc(NC(=O)c4c(F)cccc4F)cc3)n2)cc1	9
NC(=O)c1csc(-c2cccc3ccnn23)n1	-98*
COc1cc(N)c(Cl)cc1C(=O)N[C@@H]1CCNCC1OC (stereo partly drawn)	14
O=C(c1cc2cccnc2n(Cc2ccccc2F)c1=O)N1CCN(c2ccc(F)cc2)CC1	-83*
FC(F)(F)CCc1ccnc(NCc2ccc3c(c2)OCO3)n1	-5
CCc1ccccc1NC(=O)c1c(O)c2cccnc2n(-c2ccc(F)cc2)c1=O	-79*
O=C(NC1CCCCNC1=O)c1cn(S(=O)(=O)c2ccccc2)c2ccccc12 (stereo not drawn)	-41
CNC(=O)[C@@H](NC(=O)[C@H](CC(C)C)[C@H](O)C(=O)NO)C(C)(C)C	14
CCc1ccc(NC(=O)Cn2ncc3c(N4CCN(c5ccccc5)CC4)ncnc32)cc1	-66
COc1ccc(-c2ccccc2)cc1Br	9
Fc1ccc(OCc2nnc3sc(-c4cnccn4)nn23)cc1	-29
O=C(NCCc1cc(Cl)c2c(c1)OCCO2)c1ccccc1CN1CCCC1	-23
SMILES	Tgondii IFNg
Cn1cnnc1Sc1cc(C#N)c(C#N)cc1Sc1nncn1C	-41
COc1cccc(Nc2nc(-c3ccncc3)nc3c2CN(C(=O)OC(C)(C)C)CC3)c1	-75*
COc1ccc(-c2ccccc2)cc1-n1ccnc1-c1cnc[nH]1	-82*
O=C(Cn1ncc2c(N3CCCCCC3)ncnc21)Nc1ccccc1	35
O=C(Cc1ccccc1)NO	-36
CCCCC1CCC(C(=O)Nc2cc(C)nn2-c2ncnc3c2cnn3-c2ccc(Cl)cc2)CC1 (stereo not drawn)	10
O=C(c1cn[nH]n1)N1CCN(C(=O)N(c2ccccc2)c2ccccc2)CC1	1
CC1=N[C@]2(CC[C@@H]3CN(c4ncc(C)cn4)C[C@H]32)C(=O)N1CC1CC1	148
COc1ccccc1-c1nc(Cn2ccn3nc(-c4cccs4)cc3c2=O)c(C)o1	51
Cc1occc1C(=O)N1CC[C@H]2[C@@H]1CCN2c1nncs1	-10
COCC1CCC2(CCN(C(=O)c3cccc(C)c3)CC2)N1CC1CC1 (stereo not drawn)	27
COc1cc2nccc(Oc3ccc(NC(=O)Nc4ccc(F)cc4F)c(F)c3)c2cc1OC	-75*
COc1ccc(-c2nc(Nc3ccc(Cl)cc3C)c3ccccc3n2)cc1	-85
C=CCN1C(=O)COC2(CCN(Cc3cnn(C)c3)CC2)C1C (stereo not drawn)	-78*
N#Cc1cnc(SCc2cc(=O)[nH]c3ccccc23)nc1N	-101*
CN1CC2(CCC1=O)CCN(C(=O)c1ccncn1)CC2	116
COc1nc2ccccc2cc1-c1cnc(N)c(C)c1	-9
COc1ccc(CNC(=O)Cn2ncc3c(N4CCCCCC4)ncnc32)cc1	6
Cc1ccc(CN2CCC3(CC2)C(=O)N(C(C)C)C(=O)N3CCC(C)C)c(C)c1	-42
Fc1cccc(CN2CCN(Cc3cccc4nccnc34)CC2)c1	9
CCOc1ccc(C(=O)NCCc2sc(-c3ccc(C)cc3)nc2C)cc1	2
COC(=O)c1c(NCCCN2CCCC2)c2cccc(Cl)c2[nH]c1=O	7
OC(c1cc(C(F)(F)F)nc2c(C(F)(F)F)cccc12)C1CCCCN1 (stereo not drawn)	-80*
O=C(NCCc1csc(-c2ccc(F)cc2)n1)c1cccc(Br)c1	-87*
C(=C\c1cccc(N2CCNCC2)c1)/c1ccccc1	3
SMILES	Tgondii IFNg
Cc1cc(C)n2ncc(CN3CCCC3c3nc(-c4ccncc4)no3)c2n1 (stereo not drawn)	-3
O=C(CC1CC2(CCN(Cc3ccco3)CC2)c2ccccc21)NCC1CC1 (stereo not drawn)	75
CS(=O)(=O)N1CCC(c2nnc3ccc(C(=O)C4CCC4)cn23)C1 (stereo not drawn)	-3
O=C([C@H]1C[C@H]2CN(c3ncccn3)C[C@H]1O2)N1CCOCC1	12
CCS(=O)(=O)N1CCC2(CC1)CC(OCC1CCOCC1)CO2 (stereo not drawn)	10
c1ccc(-c2cnnc(N3CCN(C45CC6CC(CC(C6)C4)C5)CC3)n2)cc1	14
CCc1ccccc1NC(=O)c1nnn(Cc2nc(-c3cc(Br)ccc3OC)oc2C)c1C	55
CO[C@H]1CN(S(=O)(=O)c2cn(C)cn2)[C@H]2COC[C@@H]12	-26
CCOc1ccc(CC(=O)NCCc2sc(-c3ccc(F)cc3)nc2C)cc1	-93*
CN(C)c1nc(-c2ccccc2)nc(Nc2ccc(Cl)cc2Cl)c1C#N	99
O=C1N(c2ccc3c(c2)OCO3)CC12CCN(S(=O)(=O)c1ccccc1)CC2	8
CN(C)CCCOc1cccc(C(=O)O)c1	-15
O=C(N(CCN(C(=O)C(F)(F)F)c1ccccc1)c1ccccc1)C(F)(F)F	8
CCCn1cnnc1CNC(=O)c1cccc(-n2nc(C)cc2C)c1	2
COc1ccc(-c2nc3c(s2)CN(S(=O)(=O)c2c(C)cc(C)cc2C)CC3)cc1	5
Cc1cc(F)ccc1C(=O)N(CCN(C)C)Cc1ccsc1	37
COc1ccc(C2CCCN2C(=O)Cn2cnc3sccc3c2=O)cc1 (stereo not drawn)	13
Cc1ccc(C(=O)N2CCC3(CC2)CC(CC(=O)NCC(C)C)c2ccccc2O3)o1 (stereo not drawn)	-39
COc1ccc(CCCNC(=O)c2ccc(N3CC(O)C3)nc2)cc1	-1
O=C(CCc1cn2ccccc2n1)NCc1cn[nH]c1-c1ccc(F)cc1	0
C#CC1(OCC(O)CN2CCN(c3ccccc3OC)CC2)CCCCC1 (stereo not drawn)	18
COCCCNC(=O)Cn1nnc(-c2ccc(NC(=O)c3cccnc3)cc2)n1	-6
CCO[C@H]1CCN(C(=O)Cc2ccsc2)[C@H]1Cc1ccncc1	5
O=c1[nH]c(=O)n([C@H]2C[C@H](O)[C@@H](CO)O2)cc1I	21
C[C@@H]1CCCCO[C@@H](CN(C)Cc2ccc(Cl)c(Cl)c2)[C@H](C)CN([C@@H](C)CO)C(=O)c2cc(NS(=O)(=O)c3cccs3)ccc2O1	-44
C=CCn1cc(CN2CCN(c3cc(N4CCCC4)nc(N)n3)CC2)cn1	-2
